# From PubChem BioAssay (NCI)
# Compounds without any hit were thinned out: in the full panel of roughly 83,000, 20% have a hit.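 Treatment: one concentration, 48 hours, 96-well format. Scoring: percent growth, with anything below 10 considered active.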 Unmarked numbers belong to inactive results. Active and inactive are the calls of the source.
# What was measured:
# Experiment in all cases: NCI-60 one-dose screen, 48 h (100 = growth as untreated, 0 = no growth, -100 = all killed)
# SK-MEL-2 melanoma = details: 10 µM unless noted
# EKVX NSCLC = details: 10 µM unless noted
# UO-31 renal = details: 10 µM unless noted
# TK-10 renal = details: 10 µM unless noted
# ACHN renal = details: 10 µM unless noted
# CAKI-1 renal = details: 10 µM unless noted
# CCRF-CEM leukemia = details: 10 µM unless noted
# MOLT-4 leukemia = details: 10 µM unless noted
# SR leukemia = details: 10 µM unless noted
# RPMI-8226 leukemia = details: 10 µM unless noted
# OVCAR-8 ovarian = details: 10 µM unless noted
# OVCAR-5 ovarian = details: 10 µM unless noted
# OVCAR-4 ovarian = details: 10 µM
# SK-OV-3 ovarian = details: 10 µM unless noted
# OVCAR-3 ovarian = details: 10 µM unless noted
# HS 578T breast = details: 10 µM unless noted
# NCI/ADR-RES ovarian = details: 10 µM unless noted
# A498 renal = details: 10 µM unless noted
# IGROV1 ovarian = details: 10 µM unless noted
# SN12C renal = details: 10 µM unless noted
Compound,growth (SK-MEL-2 melanoma),growth (EKVX NSCLC),growth (UO-31 renal),growth (TK-10 renal),growth (ACHN renal),growth (CAKI-1 renal),growth (CCRF-CEM leukemia),growth (MOLT-4 leukemia),growth (SR leukemia),growth (RPMI-8226 leukemia),growth (OVCAR-8 ovarian),growth (OVCAR-5 ovarian),growth (OVCAR-4 ovarian),growth (SK-OV-3 ovarian),growth (OVCAR-3 ovarian),growth (HS 578T breast),growth (NCI/ADR-RES ovarian),growth (A498 renal),growth (IGROV1 ovarian),growth (SN12C renal)
N#Cc1c(Cl)nc(SCC2CO2)nc1-c1ccccc1 (configuration not stated),70.1%,99.6%,66.1%,111%,95.5%,87.9%,110%,113%,89.8%,103%,51.6%,101%,103%,70.2%,137%,121%,108%,–,–,–
C[C@H]1[C@H](C)CC[C@]2(COC(=O)CCC(=O)O)CC[C@]3(C)C(=CC[C@@H]4[C@@]5(C)CCCNC(C)(C)[C@@H]5CC[C@]43C)[C@H]12,55.6% [100 µM],71.5% [100 µM],65.4% [100 µM],81.3% [100 µM],60.2% [100 µM],54.1% [100 µM],73.5% [100 µM],46% [100 µM],80.4% [100 µM],59.7% [100 µM],69.8% [100 µM],88.5% [100 µM],–,65.2% [100 µM],75.4% [100 µM],41.8% [100 µM],71.8% [100 µM],70.3% [100 µM],54.9% [100 µM],–
CCn1cc(-c2[nH]c(=S)ncc2-c2ccc(Cl)cc2)c(-c2ccc(Br)cc2)n1,72%,85.7%,89.4%,109%,91.1%,–,97.8%,97.2%,93.1%,77.6%,86.9%,90.5%,94.2%,–,97.4%,108%,82.5%,–,81.5%,85.1%
C=C(C)[C@@H]1CC[C@]2(C(N)=O)CC[C@]3(C)[C@H](CC[C@@H]4[C@@]5(C)C/C(=C/c6cccnc6)C(=O)C(C)(C)[C@@H]5CC[C@]43C)[C@@H]12,-47.4% [100 µM] (active),21.2% [100 µM],10.2% [100 µM],23.5% [100 µM],7.09% [100 µM] (active),8.38% [100 µM] (active),7.08% [100 µM] (active),2.39% [100 µM] (active),10.7% [100 µM],6.37% [100 µM] (active),20.3% [100 µM],-6.45% [100 µM] (active),–,12.9% [100 µM],12.5% [100 µM],25.5% [100 µM],14.7% [100 µM],17.3% [100 µM],14.9% [100 µM],–
COc1ccc(-c2c(C)nn3c(NCCN4CCOCC4)cc(C)nc23)cc1OC,104%,83.9%,104%,102%,106%,75.2%,97.6%,90.2%,79.8%,105%,103%,94.3%,–,101%,103%,79%,99.8%,–,117%,–
CCOC(=O)c1cc(C#N)n2ncc3ccccc3c12,108%,94.9%,84.1%,91.4%,91.6%,86.5%,106%,89.7%,98.4%,105%,97.7%,84.7%,–,107%,103%,98.3%,97.7%,72.4%,92.4%,–
Cc1cc(N2CCCCCC2)nc(N2CCN(CC(=O)Nc3ccc4c(ccn4Cc4ccccc4)c3)CC2)n1,52.8%,56%,27.7%,83.4%,55.1%,33.3%,–,–,23.4%,43.9%,32.5%,74.4%,46.1%,–,55.4%,47.2%,37.6%,8.99% (active),49.9%,–
Cc1cccc(C[C@H](NC(=O)Nc2ccc(Cl)cc2F)C(=O)N[C@@H]2C(=O)N3C[C@H](O)C[C@H]3C(=O)N3CCCC[C@H]3C(=O)N[C@@H](C)C(=O)N3C[C@H](C)C[C@H]3C(=O)O[C@H]2C)c1,0.151% (active),24.6%,10.3%,29.2%,8.94% (active),8.12% (active),31%,14.7%,11%,6.39% (active),13.5%,6.86% (active),7.83% (active),–,-26.4% (active),10.9%,89.9%,-4.82% (active),9.47% (active),–
Cc1ncc(C(=O)Nc2ccc(CN3CCN(C)CC3)c(C(F)(F)F)c2)cc1C#Cc1c(N)ncc2ccc(C#N)cc12,39.7%,57.5%,19.3%,37%,12.3%,16.1%,–,37.3%,16.1%,40.6%,53.2%,41.2%,44.5%,–,37.8%,26.9%,61.7%,6.65% (active),10.4%,–
CCN(CC)CCCC(C)Nc1c2ccc(C)cc2nc2ccc(OC)cc12 (configuration not stated),39.2%,42.3%,-16.5% (active),15.4%,25.5%,38%,30.9%,9.16% (active),4.33% (active),1.21% (active),34.3%,76.2%,-6.2% (active),55.7%,28.9%,0.397% (active),64%,70.2%,–,–
COc1ccc(C(=O)CSc2nnc(-c3cc(-c4ccccc4)nc4ccccc34)o2)cc1,129%,109%,96%,116%,108%,95.7%,112%,120%,96.3%,121%,103%,105%,107%,119%,109%,–,103%,100%,102%,–
Cc1ccc(N)c(O)c1,100%,98.6%,84.5%,158%,91%,94.8%,–,106%,112%,61.9%,96%,108%,–,112%,87.7%,92.9%,92.8%,50.7%,69.6%,–
COc1cc(C)cc2oc3oc(=N)c(C(=O)c4ccccc4)cc3c(=O)c12,114%,106%,79.3%,105%,95.5%,91.6%,118%,98.1%,94.5%,116%,105%,95.2%,105%,120%,101%,–,106%,90.3%,93.9%,–
CC[C@@](C)(NC(=O)[C@H](C)NC(=O)CCNC(=O)C(C)(C)NC(=O)[C@H](C)NC(=O)[C@@H]1CCCN1C(=O)[C@@](C)(CC)NC(=O)[C@H](Cc1ccccc1)NC(=O)C1CCCN1C(=O)C(C)(C)NC(=O)C1CCCN1C(=O)C(C)(C)NC(C)=O)C(=O)NCCC(=O)N[C@@H](CC(C)C)C(=O)NC(C)(C)C(=O)NCCC(=O)N[C@@H](CC(C)C)C(=O)NC(C)(C)C(=O)NC(C)(C)C(=O)N[C@@H](CC(C)C)C(=O)NCCC(=O)NCO (some centres not stated),-89% (active),–,-90.7% (active),-98.9% (active),-90.1% (active),-98.2% (active),-61.1% (active),-61.1% (active),-50.9% (active),-55.5% (active),-82% (active),-87.6% (active),-96.5% (active),–,-100% (active),-60.6% (active),-93.3% (active),-97.4% (active),-71.9% (active),-76.7% (active)
CC(C)C1=NOC(=O)C1=Cc1cn(-c2ccccc2)nc1-c1ccc(Cl)cc1,85.6%,–,71.4%,83.3%,82.6%,65.8%,4.95% (active),-4.85% (active),-22% (active),-28.5% (active),79.2%,99.1%,98.2%,106%,86.2%,77.4%,91.7%,91.4%,79.6%,78.2%
CSc1nc(N)c(N=Nc2ccc(S(=O)(=O)Nc3nnc(C)s3)cc2)c(=O)[nH]1,113%,–,76.9%,108%,102%,139%,128%,106%,110%,132%,103%,113%,–,96.9%,106%,89.4%,113%,97.7%,126%,92.1%
